Source: PubChem BioAssay
V-ATPase pH: regulators of yeast V-ATPase proton transport | actives 0.37% (n = 350,000) | AID 504577 | response, % at 10 µM | S. cerevisiae, pHLuorin cytosolic pH fluorescence; in the data active = response mostly above about 7.3%, no sharp cut-off; inactive = mostly below about 5.4%; note: actives read high
tim10-1 inh: growth inhibitors of tim10-1 mutant yeast | S. cerevisiae tim10-1 ts strain growth, BacTiter-Glo, 24 h | inhibition, % at 20 µM | actives 2.2% (n = 330,000) | AID 463190;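 active = inhibition of at least 40%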;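 note: mutant grown at 25 °C; 0% = DMSO wells with yeast and 100% = wells holding no yeast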
tim23-1 inh: growth inhibitors of tim23-1 mutant yeast; S. cerevisiae tim23-1 growth, BacTiter-Glo luminescence, 24 h; inhibition, % at 20 µM; actives 1.3% (n = 330,000);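 active = growth inhibition of the mutant yeast at or above 50%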;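 note: temperature-sensitive mutant grown at 25 °C; plate controls were DMSO-treated mutant yeast for no effect and medium wells lacking yeast for full effect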
PfHsp90 yeast 2: growth inhibition of yeast expressing Plasmodium Hsp90; S. cerevisiae expressing PfHsp90, BacTiter-Glo ATP, 48 h; yeast lacking PDR1 and PDR3 efflux regulators; inhibition, % at 9.4 µM; actives 0.32% (n = 310,000);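 active = every replicate shows inhibition above about 80%, whatever the replicate mean, limit read from the data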;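 note: 0% = DMSO neutral controls and 100% = 20 µM radicicol positive controls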
TIM10 inh: inhibits growth of TIM10 yeast strain; S. cerevisiae TIM10 strain growth, BacTiter-Glo luminescence, 24 h; inhibition, % at 10 µM; actives 1.4% (n = 330,000); AID 463195;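 active = inhibition of 40% or more at the single tested concentration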;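 note: wild-type TIM10 isogenic control strain grown at permissive 25 °C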
tim10-1 conf: confirmation of tim10-1 mutant yeast growth inhibitors; inhibition, % at 20 µM; shares compounds with tim10-1 inh; S. cerevisiae tim10-1 ts strain growth, BacTiter-Glo, 24 h; actives 56% (n = 7,400);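 active = inhibition of yeast growth at or above a set limit in either of two repeat tests at 20 µM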;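 note: tim10-1 mutant grown at permissive 25 °C to find synthetic lethal compounds; 0% = DMSO yeast wells and 100% = medium wells without yeast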
tim10 confirm: TIM10 yeast growth inhibition, confirmed; shares compounds with TIM10 inh; AID 463215; S. cerevisiae tim10 strain growth, BacTiter-Glo luminescence, 24 h; actives 63% (n = 4,600); inhibition, % at 10 µM;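 active = inhibition of yeast growth at or above a set limit in either of two replicates at 10 µM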;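 note: this counterscreen used the strain with wild-type TIM10; 0% = yeast with DMSO and 100% = medium wells lacking yeast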
tim23-1 confirm: confirmation of tim23-1 mutant yeast growth inhibitors; shares compounds with tim23-1 inh; S. cerevisiae tim23-1 growth, BacTiter-Glo luminescence, 24 h; inhibition, % at 20 µM; actives 83% (n = 4,400); AID 463218;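 active = inhibition above about 39% in either of two replicate wells at 20 µM, limit read from the data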;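 note: temperature-sensitive tim23-1 mutant grown at 25 °C; 0% = DMSO wells with yeast and 100% = medium wells without yeast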
Starred values were filed as active, the others as inactive; · = not tested or not shown. Most compounds without a hit are left out; they make up all but 3.7% or so of the library.

SMILES	V-ATPase pH	tim10-1 inh	tim23-1 inh	PfHsp90 yeast 2	TIM10 inh	tim10-1 conf	tim10 confirm	tim23-1 confirm
CC(=O)Nc1ccc(Sc2ncnc3scc(-c4ccccc4)c23)cc1	-3.6	27.8	28.6	0.8	35.3	·	·	·
FC(F)(F)c1cccc(-n2cc(-c3ccccc3)[nH]c2=S)c1	-0.6	47.5*	55.8*	14.5	35.3	35.5*	·	50.4*
CN(C)/C=C/C(=O)c1ccc(Br)s1	-1.0	7.2	27.6	-30.5	-13.2	·	·	·
COc1ccc(/C(N)=N/OC(=O)c2cccs2)cc1	0.6	42.8*	71.2*	-12.8	62.9*	59.8*	67.8*	88.0*
Cc1nc2c(ccc3nc(NC(=O)C4CC4)sc32)s1	3.6	52.7*	68.0*	·	65.1*	53.5*	53.7*	71.3*
COC(=O)CSC1=C(C#N)C(c2ccc(C(C)C)cc2)CC(=O)N1 (configuration not stated)	-2.1	39.1	39.7	-7.4	-4.3	·	·	·
CCCCCCCCCCn1c2c(c(=N)c3c1CCC3)CCC2	1.7	65.3*	83.1*	6.6	38.5	30.5	·	76.3*
O=c1[nH][nH]c(-c2ccccc2O)c1C(C[N+](=O)[O-])c1cccc(Cl)c1 (configuration not stated)	-2.2	43.7*	55.8*	-15.5	47.8*	44.5*	-8.2	54.6*
Cc1ccc(C(=O)Nc2nnc(C3CCCCC3)s2)o1	1.3	46.1*	51.9*	8.6	23.9	35.1*	·	44.8*
O=C(/C(=C/c1ccccc1)n1cncn1)c1ccc(Cl)cc1Cl	0.4	79.8*	92.2*	8.1	82.1*	82.1*	-3.8	91.2*
COc1ccc(OC)c(NC(=O)COc2ccc3c(c2)CCC3)c1	5.3	-5.6	21.9	3.7	4.5	·	·	·
Cc1cccc(Cn2ccc(NC(=O)c3cccnc3)n2)c1	0.0	-1.9	3.0	16.0	18.9	·	·	·
COCCN(C(=O)CSc1nnc(-c2ccccc2F)o1)c1c(N)n(CC(C)C)c(=O)[nH]c1=O	-1.4	13.2	-5.9	·	4.9	·	·	·
COc1cccc(F)c1C(C[N+](=O)[O-])c1c(N)n(C)c(=O)n(C)c1=O (configuration not stated)	-0.1	53.9*	82.2*	103.2*	45.8*	59.5*	51.6*	82.3*
CCc1cccc(CC)c1NC(=O)/C(C#N)=C/c1ccccc1C(F)(F)F	-2.6	41.4*	54.7*	74.9	56.6*	-6.9	13.5	42.0*
Cc1ccc(-c2cc(-c3cccc(F)c3)n[nH]2)c(O)c1	2.8	57.5*	58.5*	5.6	47.9*	50.6*	-4.8	21.2
CC(=O)c1cccc(NC(=O)CN(C)S(=O)(=O)c2ccc3c(c2)CC(C)N3C(C)=O)c1 (configuration not stated)	3.4	18.0	-0.5	25.0	-12.1	·	·	·
COc1cc(CC(=O)N(CC(C)C)C2CCS(=O)(=O)C2)cc(OC)c1OC (configuration not stated)	1.6	7.0	8.7	·	1.8	·	·	·
CCOC(=O)c1cc(NC(=O)CC(C)(C)CC(=O)O)ccc1N1CCCCC1	7.2	6.9	10.0	-0.9	13.8	·	·	·
COc1cccc(-c2ocnc2C(=O)Nc2ccc(N3CCOCC3)cc2N2CCOCC2)c1	-0.9	16.0	20.7	-8.9	21.8	·	·	·
CCC1CCc2sc(C(=O)N3CCN(c4ccccn4)CC3)cc2C1 (configuration not stated)	1.6	45.9*	55.9*	8.3	30.5	34.5*	·	55.8*
CCOC(=O)C1CCN(C2=NC(=O)/C(=C/c3ccc(Cl)cc3)S2)CC1	-0.8	49.5*	50.1*	-50.3	32.0	31.6*	·	44.1*
Cc1cccc(C2=NN(c3ccccc3)[C@@H](C(=O)N3CCOC3=O)[C@@H]2C)c1	-2.1	14.6	39.3	-9.3	9.0	·	·	·
C#CCN(C[C@@H]1[C@@H](OC(=O)Nc2cccs2)[C@@H](OC(=O)Nc2cccs2)Cn2c(=O)ccc(=O)n21)S(=O)(=O)c1ccc(C)cc1	0.0	·	·	·	·	·	·	·
Cc1ccc(NC(=O)CCSc2nnc(C)s2)cc1	6.1	9.1	-14.1	·	-3.6	·	·	·
SMILES	V-ATPase pH	tim10-1 inh	tim23-1 inh	PfHsp90 yeast 2	TIM10 inh	tim10-1 conf	tim10 confirm	tim23-1 confirm
CC(C)Cc1ccc(-c2cc(=O)[nH][nH]2)cc1	1.8	59.0*	53.4*	0.2	6.9	28.0	·	43.9*
O=C(CC(=O)c1c(F)cccc1Cl)c1ccccc1O	4.3	52.5*	62.6*	-64.8	7.5	13.9	·	63.8*
CCCC(=O)N1CCN(Cc2ccc3c(c2)OCO3)CC1	-2.1	-17.5	-9.0	1.8	-4.5	·	·	·
COc1cccc(N=Nc2c(C)[nH]n(-c3ccccc3)c2=O)c1	0.7	-14.7	16.9	-1.4	-3.1	·	·	·
COc1ccc(CCNC(=O)CN2C(=O)NC(Cc3c[nH]c4ccccc34)C2=O)cc1 (configuration not stated)	-0.3	-0.4	-2.0	18.5	-5.4	·	·	·
CN(C(=S)NC(=O)c1ccc(F)cc1)C1CCCCC1	3.1	20.1	33.5	13.7	16.7	·	·	·
COc1ccc(/C(N)=N/OC(=O)c2cccc([N+](=O)[O-])c2C)cc1	-5.4	65.2*	71.5*	-18.1	83.0*	53.3*	78.2*	59.9*
O=S(=O)(c1ccc2nc(Nc3ccccc3)ccc2c1)N1CCCCC1	2.3	50.5*	50.1*	-5.1	23.4	30.1	·	42.4*
CCc1ccc2c(c1)C1(NN=C(c3ccc(C)cc3)S1)C(=O)N2 (configuration not stated)	-1.8	92.4*	82.7*	-73.4	40.3*	87.9*	10.0	80.8*
CN1/C(=C\C(=O)COC(=O)CNC(=O)c2ccccc2F)C(C)(C)c2ccccc21	-2.4	21.3	21.1	41.6	23.6	·	·	·
Oc1ccc(/C=N/N(c2ccccc2)c2ccccc2)c(O)c1O	-1.9	35.5	40.0	-11.9	10.9	·	·	·
O=C(Nc1cccc(Cl)c1)c1ccc2c(=O)n3c(nc2c1)CCCCC3	0.8	44.5*	54.4*	3.0	73.5*	30.4	-14.9	80.0*
Cc1ccc(S(=O)(=O)NCC(c2ccc3c(c2)OCO3)N2CCN(c3ccccc3)CC2)cc1 (configuration not stated)	0.7	3.6	7.5	·	11.3	·	·	·
S=C1NCCc2ccc(Cl)cc2C1c1ccccc1Cl (configuration not stated)	0.4	43.7*	58.7*	-9.6	46.6*	21.1	4.1	37.3
COc1ccc(/C=C\c2nc(=O)c3ccccc3o2)cc1	-0.9	54.8*	78.0*	2.0	41.9*	45.6*	34.8*	71.3*
CCOc1ccc(N(CC(=O)NC2CCCCC2)S(=O)(=O)c2ccccc2)cc1	-5.9	3.2	10.1	-11.4	6.7	·	·	·
CCc1c(C)c(C#N)c2nc3ccccc3n2c1NCCN(C)C	-0.6	62.7*	58.7*	17.3	57.9*	56.1*	34.1*	64.8*
COc1ccc(CN2C(=NC(=O)c3ccccc3)SC3CS(=O)(=O)CC32)cc1 (configuration not stated)	-0.2	2.6	-7.1	10.6	-7.1	·	·	·
CCOC(=O)CNc1c(-c2ccccc2)nc2ccc(Cl)cn12	2.7	40.4*	51.3*	73.4	40.3*	32.8*	2.5	51.0*
CC1=CC(=NOC(=O)c2cccc([N+](=O)[O-])c2)C=C(C)C1=O	2.1	45.0*	57.3*	-7.1	20.1	35.7*	·	64.2*
